HT1080-NT tox: kills 2HG-producing HT-1080-NT fibrosarcoma cells. AID 686970. 360,000 compounds, 1.6% hits. Potency, µM (highest dose often 46.1 µM), for the others: top-dose activity, negative = less viability, actives largely listed as cytotoxic. HT-1080-NT fibrosarcoma viability, CellTiter-Glo ATP luminescence, 48 h;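 also: NT is the 2HG producing partner of a matched IDH1 knockdown line; potency is read from the fitted curve at half-maximal effect; 0% = DMSO-treated cells and -100% = media-only wells without cells; nearly all actives have a fitted effect of over 55% in size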
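Fibrosarcoma NT cells, 750 per well in 5% FBS RPMI, were exposed to compound for 48 hours. Viability: CellTiter-Glo luminescence.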
IL1B secr inh: inhibitors of inflammasome signaling (IL-1 beta secretion) | 360,000 compounds, 4.7% hits | AID 743279 | THP-1 LPS/ATP IL-1B secretion, AlphaLISA, 16 h; active compounds read low | activity change, % at 57.5 µM; in the data active = activity change below about -50%; inconclusive = mostly about -30% to -49%
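THP-1 cells pretreated 1 hr with compounds (up to 57.5 uM final), then stimulated with LPS (250 ng/mL final) plus ATP (1.25 mM final); secreted IL-1B measured by AlphaLISA after 16 hr, decreased signal indicating inhibition.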
HT1080 IDH1KD tx: HT-1080 IDH1 knockdown cell toxicity (counter line) | HT-1080 IDH1 knockdown viability, ATP luminescence, 48 h | Potency, µM (top dose mostly 46.1 µM), for the others: at the top dose activity, negative = toxicity, most hits filed as cytotoxic | 360,000 compounds, 2% hits | AID 686971;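 also: potency is read from the fitted curve at half-maximal effect; 0% = DMSO wells and -100% = cell-free medium wells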
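In this qHTS, HT-1080 cells depleted of IDH1 are exposed for 48 h at 37 °C to compound titrations. Toxicity is scored from CellTiter-Glo luminescence, with DMSO as full viability and medium alone as none.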
TDP1 cell noCPT: qHTS for Inhibitors of human tyrosyl-DNA phosphodiesterase 1 (TDP1): qHTS in cells in absence of CPT; DT40 Tdp1-/- hTDP1 cells, no CPT, ATP luminescence, 48 h; 420,000 compounds, 15% hits; Potency, µM (highest dose often 46.2 µM), inactives show at the highest dose activity change, negative = growth inhibition, hits mostly inhibitors; also: potency is read from the fitted curve at half-maximal effect; nearly all actives have a fitted effect of over 55% in size
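Growth kinetics read by CellTiter-Glo luminescence after ≥48 hr at 37 °C. Cells: DT40 Tdp1-/- stably carrying human TDP1, 400 per well, compound exposure in the absence of CPT (DMSO vehicle).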
ELG1 repair inh: ELG1-dependent DNA repair inhibition; HEK293T ELG1-luciferase reporter, luminescence, 16 h; DNA damage induced by 5-fluorouridine; Potency, µM (titrated, usually from 46.1 µM), without a hit: at the highest dose activity change, negative = inhibition, actives largely listed as inhibitors; 330,000 compounds, 2.3% hits; AID 504467; also: potency is read from the fitted curve at half-maximal effect; nearly all actives have a fitted effect of over 55% in size
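In this reporter screen, reduction of luminescence relative to DMSO vehicle indicated activity. Compounds and 5-fluorouridine were added together to 2,000 cells per well, incubated for 16 hr at 37 °C, then developed with ONE-Glo.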
TDP1 cell CPT: growth inhibition of DT40 Tdp1-/-;hTDP1 cells with camptothecin (screen for TDP1 inhibitors); Potency, µM (highest dose often 46.2 µM), inactives show at the highest dose activity change, negative = growth inhibition, most hits filed as inhibitors; AID 686979; chicken DT40 Tdp1-/-;hTDP1 cells + 20 nM CPT, ATP luminescence, 48 h; 420,000 compounds, 12% hits; also: potency is read from the fitted curve at half-maximal effect; nearly all actives have a fitted effect of over 55% in size
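Chicken DT40 Tdp1-/- cells stably complemented with human TDP1 were seeded at 400 cells/well in medium containing 20 nM camptothecin, exposed to pin-transferred compounds, and grown at 37 °C for at least 48 hr. Viability was read as ATP luminescence.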
Numbers without * were called inactive; [ ] = remark or other dose. In the library only some 19% were active in any assay of this set; here they are far more common. Unless noted, calls follow the shape of the dose curve; as a rule, active = well fitted curve in the direction sought with a large enough effect; inconclusive = small, poorly fitted or top-dose-only effect, or another doubt; inactive = no such curve, though single readings can be large; an effect the other way counts as inactive or inconclusive. Unless noted, % is scaled to controls: 0 for no effect and ±100 for the full control effect.

How did CCN1C[C@]2(COC)[C@H](O)C[C@H](OC)[C@]34C1C([C@H](OC)[C@H]23)[C@]1(OC(C)=O)C2[C@@H](OC(=O)c3ccccc3)C(O)(C[C@H]24)[C@@H](OC)[C@@H]1O do in these assays?
TDP1 cell noCPT: 8%[21.1 µM]; TDP1 cell CPT: 9%[21.1 µM]

Results for Cc1cccc(N2CCN(C(=O)C34CC5CC(CC(C5)C3)C4)CC2)c1C ?
HT1080-NT tox: 9%; IL1B secr inh: 16; HT1080 IDH1KD tx: 8%; TDP1 cell noCPT: inconclusive; ELG1 repair inh: 12%; TDP1 cell CPT: inconclusive

What do the screens show for `Cc1ccc(N2C(=O)CC(=O)NC2=O)c(C)c1`?
HT1080-NT tox: 2%; IL1B secr inh: 7; HT1080 IDH1KD tx: 9%; TDP1 cell noCPT: -17%; ELG1 repair inh: 19%; TDP1 cell CPT: 10%

Results for Cc1cc(C)c(C(=O)CSc2n[nH]c(=O)n2C2CC2)cc1C ?
HT1080-NT tox: -16%; IL1B secr inh: -7; HT1080 IDH1KD tx: 32µM*; TDP1 cell noCPT: 20µM*; ELG1 repair inh: inconclusive; TDP1 cell CPT: 11µM*

Results for CCn1cc2nc(SCc3cccc(C(F)(F)F)c3)n(Cc3ccc(OC)cc3)c(=O)c2n1 ?
TDP1 cell noCPT: 15µM*; TDP1 cell CPT: 21µM*

How did CN1Cc2ccccc2-n2nncc2C1 do in these assays?
HT1080-NT tox: 7%; IL1B secr inh: 11; HT1080 IDH1KD tx: 1%; TDP1 cell noCPT: 1%; TDP1 cell CPT: -9%

Results for C=CCN1C(=O)NC(=O)/C(=C/c2ccc(OC)c(CSc3ccccn3)c2)C1=O ?
HT1080-NT tox: -1%; IL1B secr inh: 19; HT1080 IDH1KD tx: 0%; TDP1 cell noCPT: inconclusive; ELG1 repair inh: 14%; TDP1 cell CPT: inconclusive

Results for COc1ccc(NC2Oc3cc4c(cc3C(c3cc(OC)c(OC)c(OC)c3)C2C)OCO4)cc1 (configuration not stated) ?
HT1080-NT tox: inconclusive; IL1B secr inh: -64*; HT1080 IDH1KD tx: inconclusive; TDP1 cell noCPT: 4.1µM*; TDP1 cell CPT: 4.6µM*

What do the screens show for `CCOc1ccc(C2c3c(-c4ccccc4O)n[nH]c3C(=O)N2Cc2ccncc2)cc1` (configuration not stated)?
TDP1 cell noCPT: 5.2µM*; TDP1 cell CPT: 7.3µM*

How did Cc1ccc(C)c(N2CCN(C(=O)C3CCCN(S(=O)(=O)c4cccc5nsnc45)C3)CC2)c1 (configuration not stated) do in these assays?
TDP1 cell noCPT: 7.3µM*; TDP1 cell CPT: 5.8µM*

What do the screens show for `Nc1ccc([N+](=O)[O-])cc1O`?
TDP1 cell noCPT: 22µM*; TDP1 cell CPT: 24µM*

Results for Cc1ccc(NC(=O)C2CCCN(C(=O)c3cnn(-c4ccccc4)c3-n3cccc3)C2)cc1 (configuration not stated) ?
TDP1 cell noCPT: 18µM*; TDP1 cell CPT: 15µM*

How did O=C(O)c1cc(Oc2ccc(C(F)(F)F)cc2Cl)ccc1[N+](=O)[O-] do in these assays?
HT1080-NT tox: 10%; IL1B secr inh: 5; HT1080 IDH1KD tx: -1%; TDP1 cell noCPT: 8%; TDP1 cell CPT: 0%

How did Cc1cc(C(=O)CN2C(=O)c3ccccc3C2=O)c(C)n1C1CC1 do in these assays?
HT1080-NT tox: 9%; IL1B secr inh: -12; HT1080 IDH1KD tx: 10%; TDP1 cell noCPT: inconclusive; ELG1 repair inh: inconclusive; TDP1 cell CPT: inconclusive

Results for C[C@]12CC[C@H](OS(=O)(=O)O)CC1=CC[C@@H]1[C@@H]2CC[C@]2(C)C(=O)CC[C@@H]12 ?
HT1080-NT tox: 5%; IL1B secr inh: 4; HT1080 IDH1KD tx: 7%; TDP1 cell noCPT: 5%; ELG1 repair inh: 7%; TDP1 cell CPT: 8%

How did COc1ccc(-c2nnc3sc(C4CCCCC4)nn23)cc1OC do in these assays?
HT1080-NT tox: 1%; IL1B secr inh: inconclusive; HT1080 IDH1KD tx: 11%; TDP1 cell noCPT: 15µM*; ELG1 repair inh: 18µM*; TDP1 cell CPT: 18µM*

What do the screens show for `CN1CCN(c2ccc3c(c2)S(=O)(=O)c2ccccc2C3=O)CC1`?
HT1080-NT tox: -29%; IL1B secr inh: -11; HT1080 IDH1KD tx: 1%; TDP1 cell noCPT: inconclusive; TDP1 cell CPT: inconclusive

Results for CCN1C[C@]2(COC(=O)c3ccccc3N3C(=O)CC(C)C3=O)CC[C@H](OC)[C@@]34C5C[C@@H]6[C@@H](OC)C[C@@](O)(C5[C@H]6OC)[C@](O)([C@@H](OC)C23)[C@@H]14 (some centres not stated) ?
TDP1 cell noCPT: 14%; TDP1 cell CPT: 4%

Results for CNC(=O)NC(O)C(Cl)(Cl)Cl (configuration not stated) ?
HT1080-NT tox: 5%; IL1B secr inh: 11; HT1080 IDH1KD tx: 3%; TDP1 cell noCPT: 8%; ELG1 repair inh: 12%; TDP1 cell CPT: -2%

What do the screens show for `C[N+]1(CCF)[C@@H]2CC[C@H]1CC(OC(=O)C(O)(c1ccccc1)c1ccccc1)C2` (some centres not stated)?
TDP1 cell noCPT: -2%; TDP1 cell CPT: 11%

How did CC1CCN(C(CC(=O)c2ccccc2)C(=O)c2ccccc2)CC1 (configuration not stated) do in these assays?
HT1080-NT tox: -12%; IL1B secr inh: -67*; HT1080 IDH1KD tx: inconclusive; TDP1 cell noCPT: 2.1µM*; TDP1 cell CPT: 2.6µM*

Results for COc1cc(/C=N/NC(=O)CN2CCCCC2)ccc1OCc1ccccc1 ?
HT1080-NT tox: -5%; IL1B secr inh: 3; HT1080 IDH1KD tx: -10%; TDP1 cell noCPT: -14%; ELG1 repair inh: inconclusive; TDP1 cell CPT: 3%

What do the screens show for `CNC(C)C#Cc1ccc2oc3cc(C)c(C)cc3c(=O)c2c1` (configuration not stated)?
HT1080-NT tox: -19%; IL1B secr inh: -64*; HT1080 IDH1KD tx: -25%; TDP1 cell noCPT: 15µM*; TDP1 cell CPT: inconclusive

Results for CCOP(=O)(OCC)C(O)c1ccc(OC)cc1 (configuration not stated) ?
HT1080-NT tox: 17%; IL1B secr inh: 9; HT1080 IDH1KD tx: 27%; TDP1 cell noCPT: 5%; ELG1 repair inh: 0%; TDP1 cell CPT: 10%

What do the screens show for `CCCNC(=O)C1(C)CCN(Cc2ccc3ccccc3c2Br)C1` (configuration not stated)?
HT1080-NT tox: -22%; IL1B secr inh: -14; HT1080 IDH1KD tx: inconclusive; TDP1 cell noCPT: inconclusive; TDP1 cell CPT: inconclusive

Results for CC/C(=N\N1CCN(C)CC1)c1c(O)[nH]c(=O)[nH]c1=O ?
HT1080-NT tox: 11%; IL1B secr inh: 9; HT1080 IDH1KD tx: 9%; TDP1 cell noCPT: -21%; ELG1 repair inh: inconclusive; TDP1 cell CPT: -16%

Results for CN1c2ccc([N+](=O)[O-])cc2CC2(C(=O)NC(=O)N(c3ccc(Br)cc3)C2=O)C1c1ccccc1 (configuration not stated) ?
HT1080-NT tox: 0%; IL1B secr inh: -23; HT1080 IDH1KD tx: -2%; TDP1 cell noCPT: 18µM*; ELG1 repair inh: -12%; TDP1 cell CPT: 18µM*

Screens: PubChem BioAssay, National Center for Advancing Translational Sciences (NCATS)
